Data: PubChem BioAssay (NCATS)
Several values for one entry are separate records, joined by “and”; a condition that tells them apart may be missing. Identical values can stand only once. Inconclusive results are not listed. Values without a mark were called inactive. Activity calls are given as the source filed them. Calls come from the whole dose curve; as a rule, active = well fitted curve in the direction sought with a large enough effect; inconclusive = small, poorly fitted or top-dose-only effect, or another doubt; inactive = no such curve, though single readings can be large; an effect the other way counts as inactive or inconclusive.

Assay: Primary qHTS for inhibitors of nuclear receptor binding SET domain protein 2 (NSD2) in an isogenic RCH-ACV NSD2 p.E1099K mutant (9B) (AID 1645876)
Settings: RCH-ACV NSD2 E1099K (9B) viability, CellTiter-Glo, 72 h; series mostly up to 44.9 µM; activity change, negative = viability loss: at the top concentration
% is set by controls: 0 for no effect and ±100 for the full control effect; potency is the fitted concentration of half-maximal effect.
Note: nearly all actives have a fitted effect of over 70% in size.

SMILES | Potency | activity change, negative = viability loss [%] | outcome
CCCCCCCCCCCCCC[N+](C)(C)Cc1ccccc1 | 0.335 µM (active) | – | –
CC(=O)O[C@H]1C[C@@H]2CC[C@@H]3[C@H](CC[C@@]4(C)[C@H]3C[C@H]([N+]3(C)CCCCC3)[C@@H]4OC(C)=O)[C@@]2(C)C[C@@H]1N1CCCCC1 | – | -8.49 | –
CC1=C(C(=O)O)N2C(=O)[C@@H](NC(=O)[C@H](N)c3ccccc3)[C@H]2SC1 | – | -12.3 | –
NS(=O)(=O)c1cc2c(cc1Cl)NC(CC1CCCC1)NS2(=O)=O (configuration not stated) | – | 3.78 | –
NC(=S)N/N=C/c1cccnc1 | – | -20.1 | –
C[C@H]1O[C@@H](O[C@H]2CC[C@@]3(C)[C@H](CC[C@@H]4[C@@H]3C[C@@H](O)[C@]3(C)[C@@H](C5=CC(=O)OC5)CC[C@]43O)C2)C[C@H](O)[C@@H]1O[C@H]1C[C@H](O)[C@H](O[C@H]2C[C@H](O)[C@H](O[C@@H]3O[C@H](CO)[C@@H](O)[C@H](O)[C@H]3O)[C@@H](C)O2)[C@@H](C)O1 | 0.0668 µM (active) | – | –
CCCCCN=C(N)N/N=C/c1c[nH]c2ccc(OC)cc12 | 7.5 µM (active) | – | –
CCN(CC)CCOc1ccccc1C(=O)CCc1ccccc1 | – | -25.8 | –
Oc1c(Cl)cc(Cl)c(Cl)c1Cc1c(O)c(Cl)cc(Cl)c1Cl | 5.96 µM (active) | – | –
Cc1ccccc1OCC(O)CO (configuration not stated) | – | 4.77 | –
Nc1nc(N)c(-c2ccccc2)s1 | – | 8.57 | –
CCN(CC)CCOc1ccc2c(c1)C(=O)c1cc(OCCN(CC)CC)ccc1-2 | 9.44 µM (active) | – | –
O=C(O)CCC(=O)Nc1ccc(S(=O)(=O)Nc2nccs2)cc1 | – | -7.59 | –
C#C[C@]1(O)CC[C@H]2[C@@H]3CCc4cc(OC)ccc4[C@H]3CC[C@@]21C | inactive | – | –
CN1CCc2cccc3c2[C@H]1Cc1ccc(O)c(O)c1-3 | 6.68 µM (active) | – | –
CCCCCCCCNC(C)C(O)c1ccc(SC(C)C)cc1 (configuration not stated) | 10.6 µM (active) | – | –
c1ccc(CC2=NCCN2)cc1 | 8.41 µM (active) | – | –
CCN(CC)CCNc1ccc(CO)c2sc3ccccc3c(=O)c12 | 2.66 µM (active) | – | –
COc1cc([C@H]2Oc3cc([C@H]4Oc5cc(O)cc(O)c5C(=O)[C@@H]4O)ccc3O[C@@H]2CO)ccc1O | – | 9.5 | –
CN(C)CCOC(=O)C(c1ccccc1)C1(O)CCCC1 (configuration not stated) | – | -7.71 | –
Cc1ccc(-c2ncc(Cl)cc2-c2ccc(S(C)(=O)=O)cc2)cn1 | inactive | – | –
COc1ccc2c(c1)c1c3n2CCN(C)C3=NCC1 | – | 1.18 | –
COc1ccc(C(=O)c2ccccc2O)c(O)c1 | – | – | inactive
CC(=O)Nc1ncc([N+](=O)[O-])s1 | – | – | inactive
CC[C@]12CCCN3CCc4c(n(c5ccccc45)C(=O)C1)[C@@H]32 | 8.41 µM (active) and 8.17 µM (active) | – | –
CC(CNC1CCCCC1)OC(=O)c1ccccc1 (configuration not stated) | – | -14.9 | –
CCOC(=O)C(C#N)=C(c1ccccc1)c1ccccc1 | – | -20 | –
N/C(=N\N=C\c1ccc(Cl)cc1)N/N=C/c1ccc(Cl)cc1 | – | -7.47 | –
C#C[C@]1(O)CC[C@H]2[C@@H]3[C@H](C)CC4=C(CCC(=O)C4)[C@H]3CC[C@@]21C | 23.7 µM (active) | – | –
CC(C)(C)NC[C@H](O)COc1cccc2c1CCCC2=O | – | 0.66 | –

Assay: Primary qHTS for inhibitors of nuclear receptor binding SET domain protein 2 (NSD2) in an RCH-ACV wild type WT cells (2C) (AID 1645877)
Settings: RCH-ACV (leukaemia line) NSD2 WT (2C) viability, CellTiter-Glo, 72 h; series mostly up to 44.9 µM; activity change, negative = cell killing: at the top concentration

SMILES | Potency | activity change, negative = cell killing [%] | outcome
CCCCCCCCCCCCCC[N+](C)(C)Cc1ccccc1 | 0.237 µM (active) | – | –
CC(=O)O[C@H]1C[C@@H]2CC[C@@H]3[C@H](CC[C@@]4(C)[C@H]3C[C@H]([N+]3(C)CCCCC3)[C@@H]4OC(C)=O)[C@@]2(C)C[C@@H]1N1CCCCC1 | – | -8.84 | –
CC1=C(C(=O)O)N2C(=O)[C@@H](NC(=O)[C@H](N)c3ccccc3)[C@H]2SC1 | – | 4.43 | –
NC(=S)N/N=C/c1cccnc1 | – | 4.21 | –
C[C@H]1O[C@@H](O[C@H]2CC[C@@]3(C)[C@H](CC[C@@H]4[C@@H]3C[C@@H](O)[C@]3(C)[C@@H](C5=CC(=O)OC5)CC[C@]43O)C2)C[C@H](O)[C@@H]1O[C@H]1C[C@H](O)[C@H](O[C@H]2C[C@H](O)[C@H](O[C@@H]3O[C@H](CO)[C@@H](O)[C@H](O)[C@H]3O)[C@@H](C)O2)[C@@H](C)O1 | 0.0944 µM (active) | – | –
CCCCCN=C(N)N/N=C/c1c[nH]c2ccc(OC)cc12 | 4.73 µM (active) | – | –
Oc1c(Cl)cc(Cl)c(Cl)c1Cc1c(O)c(Cl)cc(Cl)c1Cl | 5.96 µM (active) | – | –
Cc1ccccc1OCC(O)CO (configuration not stated) | – | 7.77 | –
CCN(CC)CCOc1ccc2c(c1)C(=O)c1cc(OCCN(CC)CC)ccc1-2 | 9.44 µM (active) | – | –
O=C(O)CCC(=O)Nc1ccc(S(=O)(=O)Nc2nccs2)cc1 | – | -18.2 | –
C#C[C@]1(O)CC[C@H]2[C@@H]3CCc4cc(OC)ccc4[C@H]3CC[C@@]21C | inactive | – | –
CN1CCc2cccc3c2[C@H]1Cc1ccc(O)c(O)c1-3 | 7.5 µM (active) | – | –
CCCCCCCCNC(C)C(O)c1ccc(SC(C)C)cc1 (configuration not stated) | 7.5 µM (active) | – | –
CN(C)CCOC(=O)C(c1ccccc1)C1(O)CCCC1 (configuration not stated) | – | -12.2 | –
Cc1ccc(-c2ncc(Cl)cc2-c2ccc(S(C)(=O)=O)cc2)cn1 | inactive | – | –
COc1ccc2c(c1)c1c3n2CCN(C)C3=NCC1 | – | 6.6 | –
COc1ccc(C(=O)c2ccccc2O)c(O)c1 | – | 0.198 | –
CC(=O)Nc1ncc([N+](=O)[O-])s1 | – | – | inactive
CC(CNC1CCCCC1)OC(=O)c1ccccc1 (configuration not stated) | – | -8.91 | –
CCOC(=O)C(C#N)=C(c1ccccc1)c1ccccc1 | – | -20.3 | –
N/C(=N\N=C\c1ccc(Cl)cc1)N/N=C/c1ccc(Cl)cc1 | – | -5.92 | –
C#C[C@]1(O)CC[C@H]2[C@@H]3[C@H](C)CC4=C(CCC(=O)C4)[C@H]3CC[C@@]21C | 21.1 µM (active) | – | –
